Only some compounds are listed: those with a hit (about 12% of all), similar ones and a draw of the others.
L3MBTL1 block: inhibitors of human L3MBTL1. AlphaScreen L3MBTL1–H3K9me1 peptide binding. Potency, µM (top dose mostly 57.1 µM), actives largely listed as inhibitors. 0.66% of 230,000 active; further: nearly all actives have a fitted effect of over 60% in size
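Read-out is AlphaScreen signal from streptavidin donor and nickel chelate acceptor beads (10 ug/mL final each) bridging L3MBTL1 (50 nM) and biotinylated K9-monomethylated H3(1-15) peptide (75 nM), after 30 min compound exposure at room temperature.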
BAZ2B inh: BAZ2B (human) inhibition; Q9UIF8; AlphaScreen BAZ2B-H3K14Ac peptide displacement; Potency, µM (top dose mostly 114 µM), usual class: inhibitors; 4.4% of 360,000 active; AID 504333; further: nearly all actives have a fitted effect of over 60% in size
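In this displacement format the biotinylated H3(5-23) peptide acetylated at Lys14 serves as ligand at 50 nM, with BAZ2B at 50 nM in PBS pH 7.4 containing 0.01% Tween-20. Donor and acceptor beads are 10 ug/mL final.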
Sfp PPTase inh: inhibitors of Bacillus subtilis Sfp phosphopantetheinyl transferase; Q9F4F7; Biochemical Sfp PPTase activity, qHTS; Potency, µM, usual class: inhibitors; 3.5% of 310,000 active; AID 1490;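 further: the enzyme is Sfp with the accession as filed and its product quenches rhodamine fluorescence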
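Fluorescence-quenching assay with 15 nM Sfp, 5 uM rhodamine-CoA and 12.5 uM BHQ-2-labelled ybbR peptide in pH 7.6 Hepes/MgCl2 buffer. Enzyme was pre-incubated with compound for 15 min at room temperature. Rate was taken from the 30-min fluorescence change (525/598 nm).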
G9a inh: G9a (human) methyltransferase inhibition | Potency, µM (highest dose often 102 µM), actives largely listed as inhibitors | G9a H3K9 monomethylation, AlphaScreen, 2 h | Q96KQ7 | 8.8% of 350,000 active; further: nearly all actives have a fitted effect of over 75% in size
Target sequence (Q96KQ7 913-1193 limits assumed): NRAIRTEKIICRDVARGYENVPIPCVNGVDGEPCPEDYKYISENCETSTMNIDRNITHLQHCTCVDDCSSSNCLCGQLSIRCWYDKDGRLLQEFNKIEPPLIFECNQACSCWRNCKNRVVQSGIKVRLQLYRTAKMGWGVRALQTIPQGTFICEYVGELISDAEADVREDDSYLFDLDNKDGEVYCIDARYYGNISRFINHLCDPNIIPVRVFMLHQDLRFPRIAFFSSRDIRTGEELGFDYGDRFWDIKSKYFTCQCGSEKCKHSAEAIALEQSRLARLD
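Step 1: enzyme (final 20 nM) with compound, 15 min RT. Step 2: substrate peptide 500 nM and SAM 20 uM, 2 h RT. Step 3: anti-H3K9me1 antibody and AlphaScreen beads, 10 min, then plate read.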
HP1b binding inh: HP1-beta chromodomain-methylated histone interaction inhibition; AlphaScreen HP1-beta / biotin-H3K9me3 peptide binding; Potency, µM (top dose mostly 114 µM), actives largely listed as inhibitors; 0.56% of 390,000 active; AID 540317; further: nearly all actives have a fitted effect of over 70% in size
Target sequence (P83916 whole entry, looked up): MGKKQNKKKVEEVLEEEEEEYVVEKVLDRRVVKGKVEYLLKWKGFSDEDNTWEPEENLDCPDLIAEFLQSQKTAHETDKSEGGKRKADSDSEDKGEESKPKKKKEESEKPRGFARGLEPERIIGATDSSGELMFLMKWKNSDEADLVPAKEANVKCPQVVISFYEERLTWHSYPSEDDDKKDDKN
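HP1-beta protein (50 nM final) preincubated 30 min at room temperature with biotinylated H3(1-18)K9me3 peptide (50 nM) in PBS pH 7.4, 0.01% Tween-20, then compound added for 30 min. AlphaScreen streptavidin donor/nickel chelate acceptor beads (10 ug/mL final), 30 min dark, luminescence read.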
JMJD2A Tudor: inhibitors of human JMJD2A Tudor domain; AID 504339; AlphaScreen JMJD2A-Tudor / H3K4me3 peptide binding; Potency, µM (top dose mostly 114 µM), most hits filed as inhibitors; O75164; 4.4% of 390,000 active; further: nearly all actives have a fitted effect of over 50% in size
A number is an active result; i = inactive; ? = inconclusive; nt = no result shown; [ ] = another dose, or the depositor's remark. The call rests on the fitted dose curve; in most records, active means well fitted curve in the direction sought with a large enough effect; inconclusive means small, poorly fitted or top-dose-only effect, or another doubt; inactive means no such curve, though single readings can be large; an effect the other way counts as inactive or inconclusive.

SMILES | L3MBTL1 block | BAZ2B inh | Sfp PPTase inh | G9a inh | HP1b binding inh | JMJD2A Tudor
Cc1ccc(NC(=O)CCCn2c(=O)c3cccn3c3cccnc32)c(C)c1 | nt | i | nt | i | i | i
N#Cc1ccc(N=c2ssnc2Cl)cc1 | i | 35µM | 8.9µM | ? | 7.1µM | 22µM
O=C(O)CN1CCN(Cc2ccc(F)cc2Cl)C1=O | i | i | i | 25.1µM | i | i
COc1ccc(/C(O)=C2/C(=O)C(=O)N(CCN(C)C)C2c2ccccc2)cc1Cl (stereo unspecified) | nt | ? | i | i[12.7 µM] | i | i
C=CCn1c(=S)[nH]c2sccc2c1=O | i | i | i | 13µM | i | ?
CCOc1ccc(C2N(c3cc(C)on3)C(=O)C3CCCN32)cc1OC (stereo unspecified) | i | i | i | ? | ? | 35µM
COc1ccc(OC)c(C2=Nn3c(nnc3-c3ccccc3O)SC2)c1 | nt | nt | i | nt | nt | i
O=C1c2cccc3c(O)ccc(c23)C(=O)N1Cc1ccco1 | ? | i | 7.1µM | 40µM | i | i
CCN(C(=O)c1cnc(N2CCN(c3ncccn3)CC2)c2ccccc12)c1cccc(Cl)c1 | i | i | 40µM | i | i | i
COC(=O)[C@H](COC(C)(C)C)NC(=O)O[C@@H]1C(=O)c2cc(OC)ccc2O[C@H]1c1ccc(OC)c(Br)c1 | nt | nt | i | nt | nt | nt
CC(C)C1Cc2c(C#N)c(N)sc(=S)c2CO1 (stereo unspecified) | nt | ? | 28µM | 7.9µM | ? | 50µM
CC(C)N(c1ccccc1)c1ccc(NC(=S)NCCN(C)C)cc1 | nt | i | i | 45µM | i | i
CS(=O)(=O)c1ccc(S(=O)CC(=O)Oc2ccc(Cl)cc2)c([N+](=O)[O-])c1 (stereo unspecified) | nt | i | ? | 6.3µM | i | i
C=CCn1c(C)cc(C(=O)COC(=O)CCc2cc(OC)c(OC)c(OC)c2)c1C | i | nt | nt | nt | ? | ?
CCc1ccc(CN2CCSCC2)cc1 | i | ? | i | nt | ? | 2.2µM
Cc1ccccc1NC(=O)c1c(C)oc2ccc(O)c(CN3CCCCCC3)c12 | nt | i | nt | i | i | i
COc1ccccc1N1CC(C)C(=O)NC1=S (stereo unspecified) | i | i | i | i | i | ?
NC(=O)CSc1nc2ccccc2c(=O)n1CCc1ccccc1 | i | i | i | 79.4µM | i | i
Cc1[nH]c2ccc(Br)cc2c1CCNC(=O)c1cc2ccccc2oc1=O | nt | i | nt | i | i | i
N#CC(C#N)=C1C=CC=CN1/C(=C\c1ccco1)C(=O)c1ccc(Cl)cc1 | i | ? | 14µM | ? | i | ?
C=CCn1c(=O)/c(=C/c2ccc(C)o2)s/c1=C(/C#N)C(=O)c1ccccc1 | ? | 11µM | ? | ? | ? | i
CCOc1cc(C(=O)Nc2ccc(C)cc2C)ccc1OCC(=O)N1CCCCC1 | i | i | i | i | i | i
Cc1cc(C)c(NC(=O)Nc2ccc3c(c2)OCO3)c(C)c1 | nt | i | i | nt | i | i
Cc1noc(C)c1-c1nc(N2CCNCC2)c2ccccc2n1 | nt | nt | i | nt | nt | nt
NC(=O)NC(=O)CC1S/C(=N/N=C2\CSC(=O)N2)NC1=O (stereo unspecified) | ? | 3.2µM | 11µM | 0.79µM | i | 8.9µM
SMILES | L3MBTL1 block | BAZ2B inh | Sfp PPTase inh | G9a inh | HP1b binding inh | JMJD2A Tudor
CC(C)OC(=O)c1sc2nc(-c3ccccc3)ccc2c1N | i | i | i | nt | i | i
Cc1ccc(CN(Cc2ccc(C)o2)C(=S)NCC(=O)O)cc1 | i | i | i | ? | i | i
O=C(N/N=C/c1ccc(O)c(O)c1)c1cc(-c2ccccc2)nc2ccccc12 | nt | ? | i | 44.7µM | i | ?
CCOC(=O)CSc1nnc(NC(=O)CN2CCCCC2)s1 | nt | i | i | i[12.7 µM] | i | 50.1µM
COc1ccccc1NS(=O)(=O)c1ccc(N/N=C/c2ccccc2OCC(=O)O)c([N+](=O)[O-])c1 | nt | 40µM | i | 20µM | ? | 56µM
COc1ccc(/C(C)=N/Nc2nncc3ccccc23)cc1 | nt | i | i | i | i | i
O=Cc1ccc(Sc2nnc(-c3ccccc3)o2)c([N+](=O)[O-])c1 | nt | 45µM | i | 40µM | i | ?
